HPGD block: blocks human HPGD enzyme activity; P15428; purified HPGD, NADH fluorescence kinetic, PGE2 substrate; Potency, µM, without a hit: top-dose activity change, negative = inhibition, usual class: inhibitors; 150,000 tested, 4.3% active; note: potency is the fitted concentration of half-maximal effect
Target sequence (P15428 whole entry, looked up): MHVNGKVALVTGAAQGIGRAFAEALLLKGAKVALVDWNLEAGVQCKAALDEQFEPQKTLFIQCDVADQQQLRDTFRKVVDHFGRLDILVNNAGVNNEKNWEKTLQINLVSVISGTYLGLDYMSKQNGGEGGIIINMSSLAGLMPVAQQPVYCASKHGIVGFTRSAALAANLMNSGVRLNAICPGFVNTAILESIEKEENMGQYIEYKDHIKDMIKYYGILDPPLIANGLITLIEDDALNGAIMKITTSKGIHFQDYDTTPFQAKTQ
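20 nM HPGD preincubated 15 min at room temperature with compound in 50 mM Tris-HCl pH 8, 0.01% Tween 20. Started with 1 mM NAD+ and 30 uM prostaglandin E2; NADH fluorescence (360/450 nm) read 5 times over 30-s intervals, last minus first.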
PNC inhibitor: inhibitors of perinucleolar compartment assembly | activity change (PNC), negative = inhibition, % at 10 µM | PC3M PTB-GFP, PNC prevalence imaging, 16 h; hits give low values | 140,000 tested, 3.1% active;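 active = readout at or below -70, meaning at least 70% loss of cells showing the perinucleolar compartment, a nuclear body marking cancer cells; inconclusive = readout between -30 and a set limit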;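 note: plate controls were DMSO wells for no effect and camptothecin positive control wells for full effect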
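Read-out is percentage of cells bearing a perinucleolar compartment, from automated 20x imaging of fixed, Hoechst-stained PC3M PTB-GFP cells. Cells were seeded 4 h, then exposed 16 h to compound (23 nl of library stock) in duplicate plates.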
ALDH1A1 block: inhibitors of human aldehyde dehydrogenase 1A1; Purified ALDH1A1, NADH fluorescence, propionaldehyde substrate; Potency, µM (titrated, usually from 75.3 µM), for inactives: at the top dose activity, negative = inhibition, actives largely listed as inhibitors; P00352; 220,000 tested, 7.3% active;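 note: potency is the fitted concentration of half-maximal effect; plate controls were no enzyme wells and a reference inhibitor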
12-hLO inh: blocks human 12-lipoxygenase activity. P18054. 150,000 tested, 0.12% active. purified 12-hLO, xylenol orange hydroperoxide absorbance. Potency, µM (series often up to 57.1 µM), for the others: at the top dose activity change, negative = inhibition, most hits filed as inhibitors. AID 1452; active = well fitted inhibition curve with a large enough effect; inconclusive = small, poorly fitted or top-dose-only effect; note: potency is the fitted concentration of half-maximal effect; nearly all actives have a fitted effect of over 55% in size
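Xylenol orange chromogenic assay: hydroperoxide from 12hLO oxidises Fe(II), giving red-shifted Fe(III)-XO absorbance. Conditions: 150 nM enzyme, 40 uM arachidonic acid, 25 mM Hepes pH 7.0, 0.01% Triton X-100, 30 min, room temperature.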
Lamin A splicing: modulators of lamin A splicing; Potency, µM (doses to about 46.1 µM), for the others: at the highest dose ratio change, negative = inhibition, actives largely listed as inhibitors; HeLa LMNA splicing GFP/RFP minigene ratio, 48 h; 200,000 tested, 0.01% active; active = well fitted inhibition curve with a large enough effect in the signal ratio, with a control signal flat, not every such curve was filed as active; inconclusive = small, poorly fitted or top-dose-only effect, or effect the other way, or a change in a side signal; the % refers to the signal ratio; note: potency is the fitted concentration of half-maximal effect
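Read-out is the ratio of GFP to DsRed2 object intensity, acquired by 488 nm laser-scanning cytometry on HeLa lamin A-EGFP minigene reporter cells. Compound incubation 48 hrs at 37 °C in Opti-MEM with 2% FBS; DMSO 0.5% final.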
The depositor's hits bear a star; ? = inconclusive; / = not tested or not shown; [ ] = remark or other dose. The list is not random: actives were taken first. Their share in the collection is about 10%. Unless noted, calls come from the whole dose curve; as a rule, active = well fitted inhibition curve with a large enough effect (not every such curve was filed as active); inconclusive = small, poorly fitted or top-dose-only effect, or another doubt; inactive = no such curve, though single readings can be large or run the other way. Unless noted, % is set by controls: 0 for no effect and ±100 for the full control effect.

SMILES	HPGD block	PNC inhibitor	ALDH1A1 block	12-hLO inh	Lamin A splicing
CC1CC[C@@]2(OC1)OC1CC3C4CC=C5CC(O)CC[C@@]5(C)C4CC[C@]3(C)C1C2C (some centres not stated)	-7%	/	-1%	0%	/
CCc1c(C)sc(NC(=O)/C=C/C(=O)O)c1C(N)=O	/	/	?	/	-12%[46 µM]
Cc1ccc(S(=O)(=O)NCCc2ccc(S(N)(=O)=O)cc2)cc1	-7%	?	25µM*	1%	-4%
O=C(Oc1ccc2c(c1)OCO2)c1ccc(F)cc1Cl	?	-109*	-11%	-28%	-5%
Cc1cc(-c2nc(C)c(C(=O)NNS(=O)(=O)c3ccc(Cl)cc3Cl)s2)no1	/	/	?	/	9%[46 µM]
Cc1ccc(N2C(=O)[C@@H]3[C@H](C2=O)C2c4ccccc4C=CN2[C@@H]3C(=O)c2ccco2)c(C)c1 (some centres not stated)	35µM*	?	7.9µM*	-23%	20%
C=C1c2cccc(C(F)(F)F)c2O[C@H](C(=O)OCC)C1OC (mixture of isomers)	-9%	/	3%	-7%[0.00818 µM]	/
CC1CN2C(CCC(C)C2c2ccc(Br)cc2)C(=O)O1 (configuration not stated)	/	/	28%[13.5 µM]	/	/
CN1CCN(C(=O)c2ccc3c(c2)NC(=O)C(C)(C)O3)CC1	8.9µM*	13	-4%	-3%	0%
CC(C)(C)c1ccc(O)c(/C=N\O)c1	-14%	19	1%	-13%	-11%
Cc1ccc(O)c(-c2cc(C(=O)NCc3ccncc3)[nH]n2)c1	5µM*	-6	-7%	-7%	19%
CCCCCCCC(=O)OCCOC(=O)CCCCCCC	-3%	/	12%	1%[0.00818 µM]	/
CC(=O)OCC(=O)Nc1ccc(Cl)cc1Cl	20µM*	11	1%	-2%	0%
Cc1cc2cc(CNC(=O)c3cccs3)ccc2n1C	2.8µM*	-4	-10%	4%	-2%
c1ccc(CSc2nnc(SCc3ccccn3)s2)nc1	-4%	-20	9%	-4%	9%
COc1ccc(-c2nn3c(=O)cc(CN4CCN(S(=O)(=O)c5ccc(C)cc5)CC4)nc3s2)cc1	/	/	/	/	9%[46 µM]
COc1ccc(-c2nc3sc(CCNC(=O)C(=O)Nc4ccc(C)c(C)c4)c(C)n3n2)cc1	/	/	/	/	9%[46 µM]
CCCS(=O)(=O)c1nnnn1-c1cccc(OC)c1	22µM*	-5	1.4µM*	-3%	?
CC1CCN(S(=O)(=O)N2CCC(C(=O)NCc3ccccc3Cl)CC2)CC1	/	/	/	/	-14%[46 µM]
CCc1nn2c(=O)cc(COC(=O)c3ccc(NC(=O)c4cccs4)cc3)nc2s1	/	/	/	/	11%[46 µM]
O=C(N/N=C/c1ccc([N+](=O)[O-])o1)c1ccc(O)cc1	-30%	-27	25µM*	-7%	?
Cc1nc(SCC(=O)Nc2c(C)n(C)n(-c3ccccc3)c2=O)n[nH]1	-15%	?	14µM*	-2%	0%
COc1ccc(CCNC(=O)c2oc(=O)c3ccccc3c2-c2ccccc2)cc1OC	/	/	/	/	-1%[46 µM]
CSc1ccccc1C(=O)C1CCCN(C(=O)c2cc(C(C)C)no2)C1 (configuration not stated)	/	/	18µM*	/	-11%[46 µM]
O=C(CN1C(=O)C2CCCCN2c2ccc(C(=O)N3CCCC3)cc21)NCc1ccccc1F (configuration not stated)	/	/	/	/	8%[46 µM]
SMILES	HPGD block	PNC inhibitor	ALDH1A1 block	12-hLO inh	Lamin A splicing
COc1ccccc1-c1ccc(Nc2cccc(C(C)=O)c2)nn1	-16%	13	?	-7%	7%
C=C1c2ccccc2O[C@H](C(=O)OCC)[C@@H]1C1CCCCC1 (tested in a mixture with another compound)	?	/	?	-12%[0.00818 µM]	/
CCn1nnnc1SCC(=O)Nc1ccc(OC)cc1	-9%	-100*	-3%	1%	-2%
CCOC(=O)c1c(NC(=O)CN2CCCc3ccccc32)sc(C)c1C	-9%	5	?	3%	-4%
O=C(O)c1ccccc1C(c1ccc(O)cc1)c1ccc(O)cc1	3%	/	28µM*	1%	/
CCOC(=O)c1c(C)c(C(=O)NCc2ccc3c(c2)OCO3)c(C)n1CC	-16%	41	?	0%	-9%
N[C@@H](C(=O)O)c1cc(O)ccc1Cl	-28%	/	-8%	-6%	/
CCOC(=O)c1cnc(-c2ccccc2)nc1Oc1ccc(OC)cc1	/	/	11µM*	/	?
CCN(CC)S(=O)(=O)c1ccc(OC)c(NC(=O)c2cccc(C)c2[N+](=O)[O-])c1	/	/	5.6µM*	/	1%[46 µM]
CCCCOc1ccc(C(=O)N2CC(C)OC(C)C2)cc1 (configuration not stated)	?	?	0.079µM*	0%	-12%
CN(C)[C@H]1C(=O)C(C(=O)NCN2CCCC2)=C(O)[C@]2(O)C(=O)C3=C(O)c4c(O)cccc4[C@@](C)(O)[C@H]3C[C@@H]12	-20%	/	-2%[20.9 µM]	-8%[25.6 µM]	?
CCNCC(=O)N1c2ccccc2CCc2ccc(NC(C)=O)cc21	-11%	-105*	-3%	5%	-3%
Cc1ccc(S(=O)(=O)Nc2nc3c(s2)C(=O)CC(C)(C)C3)cc1	/	/	32µM*	/	/
Cc1cc(C)n2nc(C(=O)Nc3ccc4c(c3)OCO4)nc2n1	20µM*	-3	?	-3%	6%
COc1ccc(OC)c(Nc2ncc3c(n2)CCN(Cc2cc(OC)c(OC)c(OC)c2)C3)c1	/	/	/	/	-14%[46 µM]
Cc1noc(C)c1-c1ccc2ncnc(Nc3ccc(F)cc3)c2c1	/	/	-15%	/	?
OC(c1cccs1)(c1cccs1)C1C[N+]2(CF)CCC1CC2 (configuration not stated)	-5%	-98*	7%	-3%	-4%
